Screening results (PubChem BioAssay)
HCMV antiviral = blocks human cytomegalovirus replication; 410,000 compounds, 4.5% hits; AID 1259415; HFF cells, HCMV-luciferase reporter, 72 h; active compounds read low; activity change, negative = inhibition, % at 57.5 µM; in the data active = activity change below about -60%; inconclusive = no clear call, values can overlap the other calls; inactive = above about -39%
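HFF cells seeded 16 h at 37C, treated with compounds, infected with luciferase-reporter HCMV at MOI 1 PFU/cell; luciferase read at 72 h post infection, normalized to buffer-only and Salinomycin controls.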
FMDV inh = foot and mouth disease virus antiviral activity | 410,000 compounds, 1.2% hits | Potency, µM (titrated, usually from 57.9 µM), inactives show at the top dose activity change, negative = inhibition, usual class: inhibitors | FMDV antiviral cell-based qHTS; calls by dose curve; tested in HEK293T cells; note: read-out not given here; potency is the fitted concentration of half-maximal effect; nearly all actives have a fitted effect of over 45% in size
HCV inhibitor = blocks hepatitis C virus. Potency, µM (titrated, usually from 41.8 µM), without a hit: at the top dose activity change, negative = inhibition, hits mostly inhibitors. 340,000 compounds, 3.4% hits. Huh7.5.1 HCVcc-Cre infection, luciferase reporter, 44 h; note: potency is the fitted concentration of half-maximal effect
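Whole-lifecycle infectious HCVcc-Cre system; cells 1,000/well, compound then virus (~0.5 moi) added 4 h after plating, 44 h culture. Luciferase read 15 sec following 15 min substrate incubation, room temp.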
FBPA Giardia inh = Giardia lamblia aldolase inhibition | purified Giardia FBPA | Potency, µM (highest dose often 59.6 µM), for the others: at the highest dose activity, negative = inhibition, actives largely listed as inhibitors | 290,000 compounds, 0.71% hits; note: potency is the fitted concentration of half-maximal effect; nearly all actives have a fitted effect of over 55% in size
Target sequence (A8B2U2 whole entry, looked up): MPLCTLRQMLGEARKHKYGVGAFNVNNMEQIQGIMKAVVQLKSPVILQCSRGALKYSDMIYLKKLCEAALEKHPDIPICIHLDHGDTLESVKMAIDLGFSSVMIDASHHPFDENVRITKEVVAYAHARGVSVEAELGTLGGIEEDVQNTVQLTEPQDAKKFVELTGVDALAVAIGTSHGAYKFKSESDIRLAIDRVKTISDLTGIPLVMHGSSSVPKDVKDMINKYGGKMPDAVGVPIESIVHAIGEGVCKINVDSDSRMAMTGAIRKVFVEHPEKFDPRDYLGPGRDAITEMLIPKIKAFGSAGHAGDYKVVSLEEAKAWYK
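Giardia FBPA (40 nM reagent) was preincubated 10 min at RT with compound (up to 57.5 uM final), then substrate plus GAPDH/TPI/NAD/arsenate coupling system with diaphorase/resazurin was added; resorufin fluorescence (525/598 nm) was read after 20 min.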
LASV entry inh = Lassa virus entry inhibition. Lassa virus pseudotype entry inhibition, cell reporter. Potency, µM (highest dose often 37.9 µM), inactives show at the highest dose activity change, negative = inhibition, most hits filed as inhibitors. 300,000 compounds, 1.2% hits; calls by dose curve; tested in HEK293 cells; note: potency is the fitted concentration of half-maximal effect; nearly all actives have a fitted effect of over 50% in size
MARV entry inh = inhibitors of Marburg virus binding or cell entry; 300,000 compounds, 1.8% hits; Marburg virus pseudotyped entry inhibition, cell reporter; Potency, µM (highest dose often 37.8 µM), for inactives: at the top dose activity change, negative = inhibition, most hits filed as inhibitors; AID 540276; calls by dose curve; tested in HEK293 cells; note: potency is the fitted concentration of half-maximal effect
An asterisk follows results filed as active; [ ] = another dose, or the depositor's remark. Compounds with a hit are over-represented: about 8.3% of the library has one in this group of screens. Unless noted, calls come from the whole dose curve; as a rule, active = well fitted curve in the direction sought with a large enough effect; inconclusive = small, poorly fitted or top-dose-only effect, or another doubt; inactive = no such curve, though single readings can be large; an effect the other way counts as inactive or inconclusive. % is set by controls: 0 for no effect and ±100 for the full control effect.

Screening COC(=O)C/C=C/[C@@H](C)[C@H](OC)c1c(Br)ccc2c1OCO2 returned FBPA Giardia inh 0% and MARV entry inh inconclusive.
For COc1ccc(Cl)cc1NC(=O)c1cccc(-n2cnnn2)c1 the results were HCMV antiviral -63*, FMDV inh -22%, HCV inhibitor 10µM*, LASV entry inh -4% and MARV entry inh -15%.
Screening COc1cc2cc(c1Cl)N(C)C(=O)CC(OC(=O)C(C)N(C)C(C)=O)C1(C)OC1C(C)C1CC(O)(NC(=O)O1)C(OC)C=CC=C(C)C2 (centres undefined) returned HCMV antiviral -80*, FMDV inh -10%, HCV inhibitor inconclusive, LASV entry inh inconclusive and MARV entry inh -10%.
COc1cccc(C2NC(C(=O)O)CCC2C)c1 (centres undefined) was read as FBPA Giardia inh -4%[12.9 µM].
For CCOC(=O)c1ccc(N=Cc2c(O)c3ccccc3oc2=O)cc1 the results were HCMV antiviral 10, FMDV inh -4%, HCV inhibitor 2%, FBPA Giardia inh -7%, LASV entry inh 14%[46.1 µM] and MARV entry inh -14%[46.1 µM].
Screening CCOc1ccc(NC(=O)Cc2csc(COc3cccc(C)c3)n2)cc1 returned HCMV antiviral 18, FMDV inh -5%, LASV entry inh -4%[46.1 µM] and MARV entry inh 0%[46.1 µM].
Screening Cc1cc(C)nc(S[C@H]2C[C@@H](C(=O)N3CCN(c4ccccc4F)CC3)N(Cc3ccccc3C(F)(F)F)C2)n1 returned FMDV inh 4%.
CCN(CC)CCNc1ccc(C)c2sc3ccc(O)cc3c(=O)c12 was read as HCMV antiviral -97*, FMDV inh -22%, HCV inhibitor inconclusive, LASV entry inh inconclusive and MARV entry inh 2.2µM*.
`C/C(CC(=O)Nc1ccc(Cl)c(C(F)(F)F)c1)=N\NC(=O)c1cccc(O)c1` gave HCMV antiviral -15, FMDV inh -18%, HCV inhibitor -13%, FBPA Giardia inh -18%, LASV entry inh inconclusive and MARV entry inh inconclusive.
Screening Cc1nc(SCC(=O)N(C)Cc2ccco2)c2c(C)c(C)sc2n1 returned HCMV antiviral inconclusive, FMDV inh inconclusive, HCV inhibitor inconclusive, FBPA Giardia inh 0%, LASV entry inh inconclusive and MARV entry inh 7.3µM*.
CCCCCCc1ccc(-c2ncc(N)cn2)cc1 was read as HCMV antiviral -3, FMDV inh 36%, HCV inhibitor 5.6µM*, FBPA Giardia inh 0%, LASV entry inh 4% and MARV entry inh -27%.
`COc1cc(/C=C(\NC(=O)c2ccccc2)C(=O)NCCO)c([N+](=O)[O-])cc1OC` gave HCMV antiviral 89, FMDV inh inconclusive, HCV inhibitor 34%, FBPA Giardia inh 0%, LASV entry inh -1% and MARV entry inh 0%.
For CCc1ccc2c(c1)NC(=O)C2(C)Cc1ccccc1OC (centres undefined) the results were HCMV antiviral -71* and FMDV inh -22%.
For C=C(C)CNC(=S)NNC(=O)CCn1c2ccc(Cl)cc2c2cc(Cl)ccc21 the results were HCMV antiviral -82*, FMDV inh -27%, HCV inhibitor -28%, FBPA Giardia inh 0%, LASV entry inh inconclusive and MARV entry inh -15%.
For Cc1nnc(SCC(=O)N2CCC(c3noc4ccc(F)cc34)CC2)s1 the results were HCMV antiviral -70*, FMDV inh -22%, HCV inhibitor 4%, FBPA Giardia inh 8%, LASV entry inh 0% and MARV entry inh 5%.
Screening COc1ccc(C(C)=O)cc1COc1cccnc1[N+](=O)[O-] returned HCMV antiviral 6, FMDV inh -17%, HCV inhibitor inconclusive, FBPA Giardia inh -5%, LASV entry inh -16% and MARV entry inh inconclusive.
`COC(=O)C1=C(C)N(Cc2ccc(C)cc2)C(=O)/C1=C\c1cc(OC)c(OC)c(OC)c1` gave HCMV antiviral 67, FMDV inh 20µM*, HCV inhibitor inconclusive, FBPA Giardia inh -12%, LASV entry inh inconclusive and MARV entry inh inconclusive.
`COCCn1c(SCCOc2ccccc2)nc2ccccc2c1=O` gave HCMV antiviral -18, FMDV inh 25µM*, HCV inhibitor inconclusive, FBPA Giardia inh -1%, LASV entry inh -8% and MARV entry inh inconclusive.
Screening CCc1noc(C)c1C(=O)Nc1ccc(S(=O)(=O)N2CCCCC2)cc1 returned HCMV antiviral -15, FMDV inh -13%, HCV inhibitor inconclusive, LASV entry inh -6% and MARV entry inh -29%[46.1 µM].
COc1ccccc1NC(=O)Nc1nc(CC(=O)Nc2ccc(F)cc2)cs1 was read as HCMV antiviral -25, FMDV inh -3%, HCV inhibitor inconclusive, LASV entry inh 10% and MARV entry inh -22%.
`CCN(CC)S(=O)(=O)c1cc(NC(=O)CCc2c(C)noc2C)ccc1C` gave HCMV antiviral 16, FMDV inh -16%, HCV inhibitor inconclusive, LASV entry inh -15%[46.1 µM] and MARV entry inh inconclusive.
CN1CCN(C(=S)c2ccc(OCC(=O)Nc3cccc(C(F)(F)F)c3)cc2)CC1 was read as HCMV antiviral -63*, FMDV inh 20µM*, HCV inhibitor inconclusive, FBPA Giardia inh 2%, LASV entry inh inconclusive and MARV entry inh inconclusive.
Screening COc1ccccc1CN1C(=O)[C@@H]2Cc3c([nH]c4ccccc34)C(C)(C)N2C1=O returned HCMV antiviral -17 and FMDV inh 28µM*.
Cc1ccc(C)c(OCC(=O)NCCNC(=O)COc2cc(C)ccc2C)c1 was read as HCMV antiviral 31, FMDV inh -29%, HCV inhibitor inconclusive, FBPA Giardia inh 3%, LASV entry inh -1% and MARV entry inh -12%.
For Cc1oc(-c2cccc(Cl)c2)nc1Cn1c(SCc2ccc(F)cc2)nc2cccnc21 the results were HCMV antiviral 39, FMDV inh -18% and LASV entry inh 17%[46.1 µM].
CC1=C(C(=O)OCc2ccccc2)C(c2ccc(Br)cc2)NC(=O)N1CCCCCC(=O)O (centres undefined) was read as HCMV antiviral 41, FMDV inh -23% and HCV inhibitor 15%.
For CCOC(=O)c1cnc(SCc2nc(N)nc(Nc3ccc(C)cc3)n2)nc1N the results were HCMV antiviral -88*, FMDV inh inconclusive, HCV inhibitor -11%, FBPA Giardia inh -7%, LASV entry inh inconclusive and MARV entry inh -26%.
